Experiment in all cases: DAPPL (digital affinity profiling via proximity ligation, sequencing); 10 mM Tris-HCl pH 7.5, 50 mM NaCl, 1 mM DTT, 4% glycerol, room temperature, 30 min; GST-TFs on glutathione beads, 16-mer random dsDNA library, 0.1% formaldehyde crosslink after washing; high values mean tight binding
One assay concerns the target T1, FLI1 (Homo sapiens, UniProt Q01543 1-452).
T1 sequence: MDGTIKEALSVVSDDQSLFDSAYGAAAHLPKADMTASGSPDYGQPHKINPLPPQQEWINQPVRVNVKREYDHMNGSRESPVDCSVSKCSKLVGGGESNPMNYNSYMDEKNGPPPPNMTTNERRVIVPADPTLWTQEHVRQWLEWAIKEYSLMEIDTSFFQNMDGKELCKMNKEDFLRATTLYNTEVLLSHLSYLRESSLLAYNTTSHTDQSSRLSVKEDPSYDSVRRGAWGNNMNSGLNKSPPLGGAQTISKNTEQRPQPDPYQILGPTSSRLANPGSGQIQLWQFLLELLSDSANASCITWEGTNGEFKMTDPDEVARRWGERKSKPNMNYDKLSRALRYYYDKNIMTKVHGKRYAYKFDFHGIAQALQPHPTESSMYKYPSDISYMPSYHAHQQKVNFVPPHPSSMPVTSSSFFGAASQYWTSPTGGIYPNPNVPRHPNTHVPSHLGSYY
The following applies: protein: recombinant; tags: N-terminal GST; dsDNA, one strand shown. Summed up:
(§1)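 Sequencing on an Illumina NextSeq500 followed washing, crosslinking with 0.1% formaldehyde, proximity ligation (BsaI/T4 ligase, 1 h, 37 °C) and PCR amplification of pools that had been incubated for 30 min at room temperature with 200 nmole of a random double-stranded 16-mer DNA library in Tris/NaCl/DTT/glycerol buffer. Each pool held DNA-barcoded human transcription factors, expressed in yeast as GST fusions and captured on glutathione beads, plus a tag-only sample. Binding signal is a hexamer's read frequency for a factor divided by its frequency in the tag-only sample.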

For another assay, the target named is T2, ELK1 (Homo sapiens, UniProt P19419 1-428).
T2 sequence: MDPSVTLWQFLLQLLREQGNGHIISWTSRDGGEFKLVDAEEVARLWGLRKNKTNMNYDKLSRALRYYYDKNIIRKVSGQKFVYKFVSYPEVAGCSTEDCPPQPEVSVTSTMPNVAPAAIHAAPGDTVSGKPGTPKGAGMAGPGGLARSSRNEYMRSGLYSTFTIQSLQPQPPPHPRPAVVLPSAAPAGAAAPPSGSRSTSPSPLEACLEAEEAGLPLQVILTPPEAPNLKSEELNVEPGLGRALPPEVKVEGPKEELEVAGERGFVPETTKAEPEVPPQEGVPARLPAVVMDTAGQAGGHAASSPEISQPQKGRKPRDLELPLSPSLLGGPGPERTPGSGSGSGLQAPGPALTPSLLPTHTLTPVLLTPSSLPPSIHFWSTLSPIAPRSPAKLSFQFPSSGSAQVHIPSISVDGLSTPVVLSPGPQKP
The conditions noted are these: protein: recombinant; tags: N-terminal GST; dsDNA, one strand shown. Summed up:
as §1

The next assay addresses T3, GABPA (Homo sapiens, UniProt Q06546 1-454).
T3 sequence: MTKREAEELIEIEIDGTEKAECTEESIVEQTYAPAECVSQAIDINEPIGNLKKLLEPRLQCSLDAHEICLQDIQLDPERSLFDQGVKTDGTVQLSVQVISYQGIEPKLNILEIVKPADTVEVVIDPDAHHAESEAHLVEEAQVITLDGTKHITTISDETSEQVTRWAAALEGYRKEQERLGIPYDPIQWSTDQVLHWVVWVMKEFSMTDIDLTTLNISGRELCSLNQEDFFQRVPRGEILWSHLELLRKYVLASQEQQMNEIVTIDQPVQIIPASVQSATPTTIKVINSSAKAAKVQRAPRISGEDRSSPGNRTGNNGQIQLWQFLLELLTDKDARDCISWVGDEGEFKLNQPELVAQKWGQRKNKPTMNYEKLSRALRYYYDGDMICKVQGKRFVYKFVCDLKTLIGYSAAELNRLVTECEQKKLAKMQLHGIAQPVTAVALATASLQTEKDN
The following applies: protein: recombinant; tags: N-terminal GST; dsDNA, one strand shown. Summed up: as §1

A further assay deals with T4, ERG (Homo sapiens, UniProt P11308 1-479).
T4 sequence: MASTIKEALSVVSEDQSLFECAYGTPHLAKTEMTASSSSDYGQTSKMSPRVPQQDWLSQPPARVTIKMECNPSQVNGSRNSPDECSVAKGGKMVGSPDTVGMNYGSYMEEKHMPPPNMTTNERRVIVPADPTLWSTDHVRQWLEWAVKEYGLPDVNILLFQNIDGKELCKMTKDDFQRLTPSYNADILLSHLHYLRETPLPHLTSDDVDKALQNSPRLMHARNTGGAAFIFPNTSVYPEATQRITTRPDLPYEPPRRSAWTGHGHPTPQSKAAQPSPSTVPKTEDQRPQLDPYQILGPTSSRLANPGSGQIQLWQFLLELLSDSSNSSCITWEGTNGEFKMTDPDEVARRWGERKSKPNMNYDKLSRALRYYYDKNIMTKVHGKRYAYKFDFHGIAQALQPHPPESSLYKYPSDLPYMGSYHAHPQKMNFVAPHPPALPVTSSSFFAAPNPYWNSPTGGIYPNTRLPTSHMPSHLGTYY
The conditions noted are these: protein: recombinant; tags: N-terminal GST; dsDNA, one strand shown. Summed up: as §1

The next assay deals with ELF1 (Homo sapiens, UniProt P32519 1-619). The conditions noted are these: protein: recombinant; tags: N-terminal GST; dsDNA, one strand shown. Summed up:
as §1

The next assay has as its target T5, EHF (Homo sapiens, UniProt Q9NZC4 1-300).
T5 sequence: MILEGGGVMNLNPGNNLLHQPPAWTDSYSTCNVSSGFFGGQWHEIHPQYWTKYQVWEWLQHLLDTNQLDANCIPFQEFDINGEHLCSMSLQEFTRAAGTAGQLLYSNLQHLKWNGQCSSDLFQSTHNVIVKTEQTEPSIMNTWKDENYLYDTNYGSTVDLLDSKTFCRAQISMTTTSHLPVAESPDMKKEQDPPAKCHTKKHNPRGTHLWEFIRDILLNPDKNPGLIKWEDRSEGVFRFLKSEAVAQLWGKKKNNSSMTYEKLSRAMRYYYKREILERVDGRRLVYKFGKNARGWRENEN
The following applies: protein: recombinant; tags: N-terminal GST; dsDNA, one strand shown. A digest of the protocol:
as §1

A further assay addresses SPIB (Homo sapiens, UniProt Q01892 1-262). The conditions noted are these: protein: recombinant; tags: N-terminal GST; dsDNA, one strand shown. Summed up:
as §1

The target of a further assay is T6, ELK3 (Homo sapiens, UniProt P41970 1-407).
T6 sequence: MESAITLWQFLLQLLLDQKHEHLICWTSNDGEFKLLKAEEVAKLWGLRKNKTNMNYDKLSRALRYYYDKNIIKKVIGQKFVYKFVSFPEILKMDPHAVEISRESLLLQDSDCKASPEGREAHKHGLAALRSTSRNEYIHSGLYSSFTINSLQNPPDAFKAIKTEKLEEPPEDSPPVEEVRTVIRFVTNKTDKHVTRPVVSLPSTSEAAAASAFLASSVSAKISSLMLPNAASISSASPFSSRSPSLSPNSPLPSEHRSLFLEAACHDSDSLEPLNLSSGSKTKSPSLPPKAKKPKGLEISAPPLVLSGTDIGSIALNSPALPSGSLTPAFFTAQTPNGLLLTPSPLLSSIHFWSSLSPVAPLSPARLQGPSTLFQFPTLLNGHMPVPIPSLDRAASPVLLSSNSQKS
The conditions noted are these: protein: recombinant; tags: N-terminal GST; dsDNA, one strand shown. Summed up: as §1

For another assay, the target named is T7, FEV (Homo sapiens, UniProt Q99581 1-238).
T7 sequence: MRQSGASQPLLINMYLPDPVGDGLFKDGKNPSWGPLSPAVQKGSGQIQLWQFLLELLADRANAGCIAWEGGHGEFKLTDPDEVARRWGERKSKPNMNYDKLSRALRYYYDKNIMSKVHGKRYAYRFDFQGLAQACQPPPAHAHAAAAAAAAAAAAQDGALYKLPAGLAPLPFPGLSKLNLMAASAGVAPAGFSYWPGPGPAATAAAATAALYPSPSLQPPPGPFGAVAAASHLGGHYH
The following applies: protein: recombinant; tags: N-terminal GST; dsDNA, one strand shown. Summed up: as §1

Another assay has as its target ETV5 (Homo sapiens, UniProt P41161 1-510). The conditions noted are these: protein: recombinant; tags: N-terminal GST; dsDNA, one strand shown. A digest of the protocol: as §1
The next assay has as its target HSF1 (Homo sapiens, UniProt Q00613 1-529). The following applies: protein: recombinant; tags: N-terminal GST; chain copies: 3; dsDNA, one strand shown. A digest of the protocol:
as §1

The target of a further assay is T8, SPIC (Homo sapiens, UniProt Q8N5J4 1-248).
T8 sequence: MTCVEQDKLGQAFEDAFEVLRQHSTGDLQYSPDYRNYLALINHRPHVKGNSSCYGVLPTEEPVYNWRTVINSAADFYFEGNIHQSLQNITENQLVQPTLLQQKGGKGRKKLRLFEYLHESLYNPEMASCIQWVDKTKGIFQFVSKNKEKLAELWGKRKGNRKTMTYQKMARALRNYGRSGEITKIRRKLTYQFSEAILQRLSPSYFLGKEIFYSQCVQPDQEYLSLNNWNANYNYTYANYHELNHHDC
The conditions noted are these: protein: recombinant; tags: N-terminal GST; dsDNA, one strand shown. Summed up: as §1

For a further assay, the target named is ELF4 (Homo sapiens, UniProt Q99607 1-663). The conditions noted are these: protein: recombinant; tags: N-terminal GST; dsDNA, one strand shown. A digest of the protocol: as §1
Chain of ELF4 (Q99607 whole entry): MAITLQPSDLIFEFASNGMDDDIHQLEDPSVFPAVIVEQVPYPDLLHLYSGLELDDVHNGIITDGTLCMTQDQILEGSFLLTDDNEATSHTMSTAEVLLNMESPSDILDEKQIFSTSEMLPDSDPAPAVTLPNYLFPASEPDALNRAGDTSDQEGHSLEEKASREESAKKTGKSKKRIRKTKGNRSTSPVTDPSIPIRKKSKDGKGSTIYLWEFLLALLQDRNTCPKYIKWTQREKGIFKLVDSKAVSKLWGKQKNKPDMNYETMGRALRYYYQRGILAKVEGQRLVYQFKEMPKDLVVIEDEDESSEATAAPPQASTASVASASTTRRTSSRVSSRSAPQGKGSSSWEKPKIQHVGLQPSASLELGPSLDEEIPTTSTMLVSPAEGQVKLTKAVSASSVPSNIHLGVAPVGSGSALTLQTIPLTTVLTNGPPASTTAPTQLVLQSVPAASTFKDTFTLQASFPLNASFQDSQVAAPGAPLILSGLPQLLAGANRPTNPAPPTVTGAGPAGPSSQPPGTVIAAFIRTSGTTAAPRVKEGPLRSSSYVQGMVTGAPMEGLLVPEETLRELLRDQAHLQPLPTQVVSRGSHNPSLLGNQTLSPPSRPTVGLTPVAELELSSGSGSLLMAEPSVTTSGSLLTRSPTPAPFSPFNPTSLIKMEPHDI
A further assay deals with T9, ELK4 (Homo sapiens, UniProt P28324-2 1-405).
T9 sequence: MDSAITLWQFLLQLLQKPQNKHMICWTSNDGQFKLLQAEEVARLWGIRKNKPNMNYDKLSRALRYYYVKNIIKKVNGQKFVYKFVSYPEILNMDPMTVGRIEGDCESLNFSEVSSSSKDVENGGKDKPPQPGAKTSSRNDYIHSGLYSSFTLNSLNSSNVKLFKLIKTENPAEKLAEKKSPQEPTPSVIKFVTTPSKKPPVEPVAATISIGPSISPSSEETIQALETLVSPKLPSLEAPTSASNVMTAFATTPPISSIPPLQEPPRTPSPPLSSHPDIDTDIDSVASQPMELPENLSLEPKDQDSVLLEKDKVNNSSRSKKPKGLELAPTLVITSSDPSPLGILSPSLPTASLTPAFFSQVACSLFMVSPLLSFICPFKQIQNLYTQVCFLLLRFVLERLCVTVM
The following applies: protein: recombinant; tags: N-terminal GST; dsDNA, one strand shown. Summed up:
as §1

For another assay, the target named is T10, ETV2 (Homo sapiens, UniProt O00321 1-342).
T10 sequence: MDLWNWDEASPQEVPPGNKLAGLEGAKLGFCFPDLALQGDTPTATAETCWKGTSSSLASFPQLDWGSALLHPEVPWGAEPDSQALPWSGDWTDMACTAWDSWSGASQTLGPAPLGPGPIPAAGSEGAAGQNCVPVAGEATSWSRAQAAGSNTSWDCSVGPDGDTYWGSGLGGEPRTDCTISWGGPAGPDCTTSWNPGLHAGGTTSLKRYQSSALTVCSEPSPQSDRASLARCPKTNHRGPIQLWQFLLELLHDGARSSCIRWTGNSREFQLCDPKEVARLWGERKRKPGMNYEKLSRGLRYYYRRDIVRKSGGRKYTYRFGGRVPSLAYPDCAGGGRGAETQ
The following applies: protein: recombinant; tags: N-terminal GST; dsDNA, one strand shown. Summed up:
as §1

The target in a further assay is T11, ELF3 (Homo sapiens, UniProt P78545 1-371).
T11 sequence: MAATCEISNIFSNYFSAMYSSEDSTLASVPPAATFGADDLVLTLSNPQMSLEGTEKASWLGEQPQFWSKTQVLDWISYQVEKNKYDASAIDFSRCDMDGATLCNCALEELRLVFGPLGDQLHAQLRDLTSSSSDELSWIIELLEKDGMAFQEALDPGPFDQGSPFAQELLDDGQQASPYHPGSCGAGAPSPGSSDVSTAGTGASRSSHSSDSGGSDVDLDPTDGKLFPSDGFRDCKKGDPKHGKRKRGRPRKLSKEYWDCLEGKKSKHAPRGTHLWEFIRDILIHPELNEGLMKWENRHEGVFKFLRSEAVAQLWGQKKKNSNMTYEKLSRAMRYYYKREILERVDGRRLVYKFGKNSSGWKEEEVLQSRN
The following applies: protein: recombinant; tags: N-terminal GST; dsDNA, one strand shown. A digest of the protocol:
as §1

The next assay addresses CRX (Homo sapiens, UniProt O43186 1-299). The following applies: protein: recombinant; tags: N-terminal GST; dsDNA, one strand shown. A digest of the protocol:
as §1

Another assay has as its target ETV1 (Homo sapiens, UniProt P50549 1-477). The following applies: protein: recombinant; tags: N-terminal GST; dsDNA, one strand shown. Summed up:
as §1

Chain of SPIB (Q01892 whole entry): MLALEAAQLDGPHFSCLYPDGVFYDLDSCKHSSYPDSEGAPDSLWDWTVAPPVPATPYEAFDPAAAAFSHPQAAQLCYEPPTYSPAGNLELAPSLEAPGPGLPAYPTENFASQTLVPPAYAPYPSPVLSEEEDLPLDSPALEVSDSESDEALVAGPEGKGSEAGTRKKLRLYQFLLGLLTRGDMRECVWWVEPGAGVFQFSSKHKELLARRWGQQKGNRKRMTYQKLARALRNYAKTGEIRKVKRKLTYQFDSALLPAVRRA
Chain of ELF1 (P32519 whole entry): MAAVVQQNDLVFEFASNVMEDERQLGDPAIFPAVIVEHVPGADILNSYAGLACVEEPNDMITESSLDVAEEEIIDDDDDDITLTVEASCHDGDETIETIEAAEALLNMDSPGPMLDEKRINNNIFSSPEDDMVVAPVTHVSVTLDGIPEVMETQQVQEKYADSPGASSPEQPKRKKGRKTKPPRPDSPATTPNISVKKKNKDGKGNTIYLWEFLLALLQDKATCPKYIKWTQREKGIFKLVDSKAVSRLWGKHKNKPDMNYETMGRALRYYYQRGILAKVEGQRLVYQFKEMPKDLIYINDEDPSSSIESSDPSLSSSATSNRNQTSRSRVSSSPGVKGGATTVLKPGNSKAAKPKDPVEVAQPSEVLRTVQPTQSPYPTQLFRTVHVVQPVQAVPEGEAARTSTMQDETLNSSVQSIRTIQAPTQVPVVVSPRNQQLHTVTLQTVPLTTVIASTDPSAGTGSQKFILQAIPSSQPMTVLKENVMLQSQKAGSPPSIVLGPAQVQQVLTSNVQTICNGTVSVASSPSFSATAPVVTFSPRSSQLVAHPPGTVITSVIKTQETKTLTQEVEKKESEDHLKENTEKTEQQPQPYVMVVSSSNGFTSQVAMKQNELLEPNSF
Chain of CRX (O43186 whole entry): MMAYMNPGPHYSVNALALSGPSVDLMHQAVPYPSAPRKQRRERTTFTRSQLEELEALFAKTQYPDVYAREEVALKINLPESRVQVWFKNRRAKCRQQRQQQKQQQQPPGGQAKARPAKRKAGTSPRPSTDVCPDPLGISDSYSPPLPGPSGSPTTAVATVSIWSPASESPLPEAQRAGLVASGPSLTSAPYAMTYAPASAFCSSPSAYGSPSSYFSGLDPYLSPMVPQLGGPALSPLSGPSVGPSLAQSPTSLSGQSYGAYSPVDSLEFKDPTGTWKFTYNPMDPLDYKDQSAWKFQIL
Chain of HSF1 (Q00613 whole entry): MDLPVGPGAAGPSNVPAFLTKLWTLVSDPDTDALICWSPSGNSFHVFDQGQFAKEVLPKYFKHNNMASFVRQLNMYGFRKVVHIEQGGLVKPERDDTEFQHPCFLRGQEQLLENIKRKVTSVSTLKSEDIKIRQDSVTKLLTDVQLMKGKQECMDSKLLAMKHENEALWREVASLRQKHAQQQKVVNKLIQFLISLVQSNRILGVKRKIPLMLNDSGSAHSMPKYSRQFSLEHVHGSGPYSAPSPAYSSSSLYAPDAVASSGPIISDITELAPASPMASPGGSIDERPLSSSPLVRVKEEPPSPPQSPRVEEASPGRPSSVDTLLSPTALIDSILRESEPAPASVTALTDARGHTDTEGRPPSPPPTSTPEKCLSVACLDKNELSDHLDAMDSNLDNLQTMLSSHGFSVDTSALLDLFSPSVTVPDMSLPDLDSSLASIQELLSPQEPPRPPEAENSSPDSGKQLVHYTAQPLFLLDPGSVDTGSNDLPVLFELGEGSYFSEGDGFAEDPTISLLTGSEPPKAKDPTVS
Chain of ETV5 (P41161 whole entry): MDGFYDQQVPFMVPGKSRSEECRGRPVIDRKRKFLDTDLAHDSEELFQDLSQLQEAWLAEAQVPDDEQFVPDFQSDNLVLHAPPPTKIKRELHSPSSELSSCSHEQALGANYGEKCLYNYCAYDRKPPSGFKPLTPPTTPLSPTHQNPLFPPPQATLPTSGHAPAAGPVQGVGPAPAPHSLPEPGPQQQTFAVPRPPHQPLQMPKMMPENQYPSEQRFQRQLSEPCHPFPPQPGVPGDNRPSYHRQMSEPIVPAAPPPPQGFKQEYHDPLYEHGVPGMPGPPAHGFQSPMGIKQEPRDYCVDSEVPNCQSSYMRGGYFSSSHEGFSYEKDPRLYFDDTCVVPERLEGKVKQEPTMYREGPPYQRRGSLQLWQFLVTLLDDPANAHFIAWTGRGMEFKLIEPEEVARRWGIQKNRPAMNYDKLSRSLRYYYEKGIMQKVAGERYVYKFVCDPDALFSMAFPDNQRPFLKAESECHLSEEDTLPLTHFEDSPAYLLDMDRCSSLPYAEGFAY
Chain of ETV1 (P50549 whole entry): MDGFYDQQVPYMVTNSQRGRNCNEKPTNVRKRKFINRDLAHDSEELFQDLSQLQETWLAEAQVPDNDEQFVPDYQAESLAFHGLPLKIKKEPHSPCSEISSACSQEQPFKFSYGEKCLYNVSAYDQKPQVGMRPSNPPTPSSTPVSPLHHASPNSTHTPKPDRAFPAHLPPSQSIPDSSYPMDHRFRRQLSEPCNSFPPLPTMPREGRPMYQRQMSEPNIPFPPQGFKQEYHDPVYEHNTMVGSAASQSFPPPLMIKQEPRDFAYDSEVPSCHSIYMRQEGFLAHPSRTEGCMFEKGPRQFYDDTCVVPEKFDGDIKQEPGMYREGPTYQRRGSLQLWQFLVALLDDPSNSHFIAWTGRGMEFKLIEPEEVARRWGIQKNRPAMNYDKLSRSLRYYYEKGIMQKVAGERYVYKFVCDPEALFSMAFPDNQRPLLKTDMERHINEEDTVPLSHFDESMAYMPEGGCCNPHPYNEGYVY

Regarding TTAGTA, the binding signal is 1.23 fold enrichment (6-mer frequency, TF over GST control) with FLI1; 1.13 fold enrichment (6-mer frequency, TF over GST control) with ELK1; 1.21 fold enrichment (6-mer frequency, TF over GST control) with GABPA; 1.21 fold enrichment (6-mer frequency, TF over GST control) with ERG; 1.12 fold enrichment (6-mer frequency, TF over GST control) in the assay with ELF1; 1.08 fold enrichment (6-mer frequency, TF over GST control) with EHF. In addition, the binding signal with SPIB is 1.06 fold enrichment (6-mer frequency, TF over GST control); with ELK3, 1.08 fold enrichment (6-mer frequency, TF over GST control); with FEV it was 1.05 fold enrichment (6-mer frequency, TF over GST control); in the assay with ETV5, 1.15 fold enrichment (6-mer frequency, TF over GST control); with HSF1, 1.68 fold enrichment (6-mer frequency, TF over GST control); with SPIC, 1.16 fold enrichment (6-mer frequency, TF over GST control). In addition, the binding signal is 1.1 fold enrichment (6-mer frequency, TF over GST control) with ELF4; 1.12 fold enrichment (6-mer frequency, TF over GST control) with ELK4; 1.22 fold enrichment (6-mer frequency, TF over GST control) with ETV2; 1.15 fold enrichment (6-mer frequency, TF over GST control) with ELF3; 2.39 fold enrichment (6-mer frequency, TF over GST control) in the assay with CRX; 1.11 fold enrichment (6-mer frequency, TF over GST control) with ETV1.

For the origin of these results see publication PMC7862700, “An all-to-all approach to the identification of sequence-specific readers for epigenetic DNA modifications on cytosine”.
